Experimental data as given in PubChem BioAssay (NCATS).
“And” between values parts separate entries of the source, which are not always exact repeats. Identical values can stand only once. Records with an inconclusive call do not appear. The source made the active and inactive calls. Unless noted, the call rests on the fitted dose curve; in most records, active means well fitted curve in the direction sought with a large enough effect; inconclusive means small, poorly fitted or top-dose-only effect, or another doubt; inactive means no such curve, though single readings can be large; an effect the other way counts as inactive or inconclusive.

Tests used:
[1] = Cell Viability - BJ (AID 421; calls by dose curve;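 further: potency means the concentration at half of the fitted maximal effect; cells exposed to compound for 40 hours at 37 °C before readout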); conditions: BJ fibroblast viability, qHTS
Method in brief: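 Cytotoxicity as drop in intracellular ATP (CellTiter-Glo, 20 min RT) after 40 hr compound exposure of BJ fibroblasts at 37 °C. Titrations scaled between DMSO and 100 uM tamoxifen, Hill-fitted for AC50.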

[2] = Cell Viability - HepG2 (AID 433; calls by dose curve;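 further: potency means the concentration at half of the fitted maximal effect; potency for ATP loss meaning cytotoxicity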); conditions: qHTS
Method in brief: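 Cytotoxicity is scored as loss of intracellular ATP in HepG2 cells exposed to compounds for 40 h. Concentration-response curves, normalized to DMSO and 100 uM tamoxifen, give AC50 values.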

[3] = Cell Viability - HUV-EC-C (AID 542); conditions: HUV-EC-C endothelial cell viability, qHTS; series mostly up to 92.2 µM; further: on the % scale 0 is the no-effect control and ±100 the full control effect; nearly all actives have a fitted effect of over 35% in size
Method in brief: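 Concentration-dependent ATP loss in HUV-EC-C cells is the measure. Exposure lasts 40 hr at 37 °C; luminescence follows CellTiter-Glo addition, and Hill fits give AC50.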

[4] = Cell Viability - Mesenchymal (AID 546); conditions: mesenchymal cells viability, qHTS; activity change, negative = cytotoxicity: at 91.7 µM (top of the series);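 further: cells exposed to compound for 40 hours before reading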
Method in brief: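 CellTiter-Glo luminescence (intracellular ATP, 20 min room temperature) after 40 hr compound exposure at 37 °C of 1000 glomerulus-derived human kidney mesenchymal cells/well; AC50 values obtained by fitting qHTS concentration-response data to the Hill equation.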

[5] = Cellular Toxicity (caspase-3) Jurkat (AID 655); conditions: Jurkat caspase-3 activation, luminescence; caspase-3 activation: at 92.2 µM (top of the series), DMSO = 0%, tamoxifen = 100%;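 further: cells exposed to compound for 16 h at 37 °C before reading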
Method in brief: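 Caspase 3/7 activation is scored as increased luminescence in Jurkat cells cultured with compound for 16 hours in complete medium. AC50 values come from Hill fits of qHTS concentration-response data normalized to DMSO and 100 uM tamoxifen controls.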

[6] = Cellular Toxicity (caspase-3) NIH 3T3 (AID 666); conditions: NIH 3T3 caspase-3 activation, apoptosis/toxicity, 0% DMSO, 100% is 100 µM tamoxifen; series mostly up to 92.2 µM;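 further: caspase signal read after 16 h compound exposure; 0% = DMSO basal and 100% = 100 µM tamoxifen stimulation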
Method in brief: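 Activity: caspase-3/7 induction, NIH 3T3 cells, 16 hr treatment at 37°C, luminescent Caspase-Glo detection; AC50 via Hill equation.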

[7] = Cell Viability - LYMP1-002 - Assay at 16 hr (AID 948); conditions: LYMP1-002 lymphoblastoid cell viability; series mostly up to 92.2 µM;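 further: 0% = DMSO alone and full effect = 92 µM tetraoctylammonium bromide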
Method in brief: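 Acute cytotoxicity is scored as a concentration-dependent fall in intracellular ATP in a human lymphoblastoid line (LYMP1-002) after 16 hr compound exposure at 37 C, measured by luciferase luminescence.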

[8] = MultiTox-Fluor Cytotoxicity Assay - LYMP1-002 - Live Cells (AID 955); conditions: LYMP1-002 lymphoblastoid live-cell protease fluorescence viability; series mostly up to 46.1 µM; further: on the % scale 0 is the no-effect control and ±100 the full control effect
Method in brief: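 In this qHTS viability format, lymphoblastoid cells (LYMP1-002, human) received compound for 16 hr at 37 C. Fluorogenic GF-AFC cleavage by viable cells was detected at 405/510 nm after 1 h at room temperature.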

[9] = Cell Viability - LYMP2-011 (AID 969); conditions: LYMP2-011 lymphoblastoid cells viability; series mostly up to 92.2 µM;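 further: cells exposed to compound for 24 hours; 0% = DMSO only and full inhibition = 92 µM tetraoctylammonium bromide; nearly all actives have a fitted effect of over 60% in size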
Method in brief: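 Cells seeded at 2500 per well rest 5 hr before compound addition, then incubate 24 hr at 37 C. CellTiter-Glo reagent is added for 30 min at room temperature before luminescence detection.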

[10] = Cell Viability - LYMP2-013 (AID 970); conditions: LYMP2-013 lymphoblastoid cells viability; series mostly up to 92.2 µM;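 further: cells exposed to compound for 24 h at 37 °C; 0% = DMSO only and full inhibition = tetraoctylammonium bromide control; nearly all actives have a fitted effect of over 55% in size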
Method in brief: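 In complete culture medium, human lymphoblastoid cells were dosed for 24 hr at 37 C, with tetraoctylammonium bromide (6.4pM to 92 uM) as positive control. Viability reflects luciferase-based ATP signal; AC50 derived from concentration-response curves.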

[11] = Cell Viability - LYMP2-023 (AID 975); conditions: LYMP2-023 lymphoblastoid cell viability; series mostly up to 92.2 µM;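 further: cellular ATP measured by luciferase luminescence as viability proxy; cells exposed to compound for 24 hours at 37 °C; plate controls were DMSO only for no effect and 92 µM tetraoctylammonium bromide control for full effect; nearly all actives have a fitted effect of over 55% in size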
Method in brief: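 In this qHTS, ATP-based luciferase luminescence (CellTiter-Glo) is quantified in human lymphoblastoid cells after 24 hr compound treatment at 37 C; tetraoctylammonium bromide serves as positive control. Concentration-response curves are Hill-fitted to give AC50.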

[12] = Cell Viability - LYMP2-007 (AID 979); conditions: LYMP2-007 lymphoblastoid cell viability; series mostly up to 92.2 µM;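 further: cells exposed to compound for 24 h before reading; 0% = DMSO only and the negative end = 92 µM tetraoctylammonium bromide; nearly all actives have a fitted effect of over 60% in size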
Method in brief: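 Measured via luciferase-based ATP quantitation: lymphoblastoid cells, 24 hr compound exposure at 37 C, AC50 from Hill fits.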

[13] = Cell Viability - LYMP2-008 (AID 980); conditions: LYMP2-008 lymphoblastoid cell viability, qHTS; series mostly up to 92.2 µM;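 further: cells exposed to compound for 24 h at 37 °C; on the % scale 0 is the no-effect control and ±100 the full control effect; nearly all actives have a fitted effect of over 60% in size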
Method in brief: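 Measured: ATP-dependent luminescence, proportional to viable cell number, in human lymphoblastoid cells treated 24 hr with compound in complete culture medium. Values are AC50s from Hill-equation modelling of qHTS titrations.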

[14] = Cell Viability - LYMP2-014 (AID 983); conditions: LYMP2-014 lymphoblastoid cells, viability qHTS; series mostly up to 92.2 µM;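 further: cells exposed to compound for 24 h at 37 °C; plate controls were DMSO only for no effect and 92 µM tetraoctylammonium bromide for full effect; nearly all actives have a fitted effect of over 50% in size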
Method in brief: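 Quantitative HTS in lymphoblastoid cells: 24 hr compound exposure, then CellTiter-Glo ATP luminescence. Positive control was tetraoctylammonium bromide, 6.4pM to 92 uM.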

[15] = Cell Viability - LYMP2-016 (AID 984); conditions: LYMP2-016 lymphoblastoid cell viability, qHTS; series mostly up to 92.2 µM;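 further: cells exposed to compound for 24 hours at 37 °C; on the % scale 0 is the no-effect control and ±100 the full control effect; nearly all actives have a fitted effect of over 55% in size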
Method in brief: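 Acute toxicity in a Coriell human lymphoblastoid line is scored as loss of intracellular ATP over 24 h of treatment in complete medium. CellTiter-Glo signal is fitted across concentrations with the Hill equation to give AC50.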

[16] = Cell Viability - LYMP2-018 (AID 985); conditions: LYMP2-018 lymphoblastoid cells, viability (qHTS); series mostly up to 92.2 µM;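 further: plate controls were DMSO only for no effect and tetraoctylammonium bromide at 92 µM for full effect; nearly all actives have a fitted effect of over 50% in size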
Method in brief: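 In this qHTS viability assay, cells are treated for 24 hr and cellular ATP is quantified by luciferase-based luminescence, with tetraoctylammonium bromide as positive control.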

[17] = Cell Viability - LYMP2-026 (AID 989); conditions: LYMP2-026 lymphoblastoid cell viability, qHTS; series mostly up to 92.2 µM;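 further: cells exposed to compound for 24 h at 37 °C; on the % scale 0 is the no-effect control and ±100 the full control effect; nearly all actives have a fitted effect of over 50% in size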
Method in brief: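 Acute toxicity screen in complete culture medium, with 24 hr compound exposure at 37 C. Viability read as cellular ATP via luciferase reaction, with tetraoctylammonium bromide (6.4pM to 92 uM) as positive control.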

[18] = Cell Viability - LYMP1-002 - Assay at 40 hr (AID 994); conditions: LYMP1-002 lymphoblastoid cell viability; series mostly up to 92.2 µM;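 further: 0% = DMSO only and full inhibition = 92 µM tetraoctylammonium bromide; nearly all actives have a fitted effect of over 60% in size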
Method in brief: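 Concentration-dependent ATP loss after 40 hr treatment at 37 C defined toxicity; AC50 values were obtained by fitting the standard Hill equation.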

[19] = qHTS assay for cell viability of HEK293 cells (AID 743288); conditions: ATP luminescence (CellTiter-Glo), 18 h; max response: hits give low values; further: on the % scale 0 is the no-effect control and ±100 the full control effect; nearly all actives have a fitted effect of over 50% in size
Method in brief: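 Quantitative high-throughput screen: compounds were pinned onto parental HEK293 cells (2,000 per well) after a minimum 5 h settling at 37 C, incubated 18 h at 37 C, and intracellular ATP measured by luciferase luminescence.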

[20] = Cell Viability - LYMP2-025 (AID 976); conditions: LYMP2-025 lymphoblastoid cell viability; series mostly up to 92.2 µM;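 further: cells exposed to compound for 24 h at 37 °C; plate controls were DMSO only for no effect and tetraoctylammonium bromide control for full effect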
Method in brief: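 Luminescent ATP readout after 24 hr treatment of a human lymphoblastoid line (LYMP2-025, 2500 cells/well, 37 C). Reagent developed 30 min at room temperature; AC50 fitted with the Hill equation.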

CC(C)OCC1CO1 (stereo not drawn)
inactive: Potency [1] > 92 µM | Potency [2] > 92 µM | Potency [3] | Potency [4] | Potency [5] | outcome [6] | Potency [7] | outcome [8] | Potency [9] | Potency [10] | Potency [11] | Potency [12] | Potency [13] | Potency [14] | Potency [15] | Potency [16] | Potency [17] | Potency [18] | max response [19] -0.12%

Cc1ccc(N)cc1[N+](=O)[O-]
inactive: Potency [1] > 92 µM | Potency [2] > 92 µM | Potency [3] | Potency [4] | Potency [5] | outcome [6] | Potency [7] | outcome [8] | Potency [9] | Potency [10] | Potency [11] | Potency [20] | Potency [12] | Potency [13] | Potency [14] | Potency [15] | Potency [16] | Potency [17] | Potency [18] | max response [19] 4.69%

Cc1ccc(C(=O)O)cc1[N+](=O)[O-]
inactive: Potency [1] > 92 µM | Potency [2] > 92 µM | Potency [3] | Potency [4] | Potency [5] | outcome [6] | Potency [7] | outcome [8] | Potency [9] | Potency [10] | Potency [11] | Potency [20] | Potency [12] | Potency [13] | Potency [14] | Potency [15] | Potency [16] | Potency [17] | Potency [18] | max response [19] 1.99%

CCCCCCc1ccc(-c2ccc(C#N)cc2)cc1
inactive: Potency [1] > 92 µM | Potency [2] > 92 µM | Potency [3] | Potency [4] | Potency [5] | outcome [6] | Potency [7] | outcome [8] | Potency [9] | Potency [10] | Potency [11] | Potency [20] | Potency [12] | Potency [13] | Potency [14] | Potency [15] | Potency [16] | Potency [17] | Potency [18] | max response [19] -6.02%

C=CC1CO1 (stereo not drawn)
inactive: Potency [1] > 92 µM | Potency [2] > 92 µM | Potency [3] | Potency [4] | Potency [5] | outcome [6] | Potency [7] | outcome [8] | Potency [9] | Potency [10] | Potency [11] | Potency [20] | Potency [12] | Potency [13] | Potency [14] | Potency [15] | Potency [16] | Potency [17] | Potency [18] | max response [19] -1.41%

CCCCC(CC)COCCCN (stereo not drawn)
inactive: Potency [1] > 92 µM | Potency [2] > 92 µM | Potency [3] | Potency [4] | Potency [5] | outcome [6] | Potency [7] | outcome [8] | Potency [9] | Potency [10] | Potency [11] | Potency [20] | Potency [12] | Potency [13] | Potency [14] | Potency [15] | Potency [17] | Potency [18] | max response [19] 10.2%

COc1ccc(C(=O)Nc2ccccc2)cc1[N+](=O)[O-]
inactive: Potency [1] > 92 µM | Potency [2] > 92 µM | Potency [3] | Potency [4] | Potency [5] | outcome [6] | Potency [7] | outcome [8] | Potency [9] | Potency [10] | Potency [11] | Potency [20] | Potency [12] | Potency [13] | Potency [14] | Potency [15] | Potency [16] | Potency [17] | Potency [18] | max response [19] -5.07%

CCNC(=S)NCC
inactive: Potency [1] > 92 µM | Potency [2] > 92 µM | Potency [3] | Potency [4] | Potency [5] | outcome [6] | Potency [7] | outcome [8] | Potency [9] | Potency [10] | Potency [11] | Potency [20] | Potency [12] | Potency [13] | Potency [14] | Potency [15] | Potency [16] | Potency [17] | Potency [18] | max response [19] -6.53%

Nc1cc(C(=O)O)c(O)c(S(=O)(=O)O)c1
inactive: Potency [1] > 92 µM | Potency [2] > 92 µM | Potency [3] | Potency [4] | Potency [5] | outcome [6] | Potency [7] | outcome [8] | Potency [9] | Potency [10] | Potency [11] | Potency [20] | Potency [12] | Potency [13] | Potency [14] | Potency [15] | Potency [16] | Potency [17] | Potency [18] | max response [19] -1.32%

OCC(CO)(CBr)CBr
inactive: Potency [1] > 92 µM | Potency [2] > 92 µM | Potency [3] | Potency [4] | Potency [5] | outcome [6] | Potency [7] | outcome [8] | Potency [9] | Potency [10] | Potency [11] | Potency [20] | Potency [12] | Potency [13] | Potency [14] | Potency [15] | Potency [16] | Potency [17] | Potency [18] | max response [19] -6.95% and -8.44%

O=[N+]([O-])c1ccc(F)cc1F
inactive: Potency [1] > 92 µM | Potency [2] > 92 µM | Potency [3] | Potency [4] | Potency [5] | outcome [6] | Potency [7] | outcome [8] | Potency [9] | Potency [10] | Potency [11] | Potency [20] | Potency [12] | Potency [13] | Potency [14] | Potency [15] | Potency [16] | Potency [17] | Potency [18] | max response [19] 3.6%

CC(=O)OC1CC(C)OC(C)O1 (stereo not drawn)
inactive: Potency [1] > 92 µM | Potency [2] > 92 µM | Potency [3] | Potency [4] | Potency [5] | outcome [6] | Potency [7] | outcome [8] | Potency [9] | Potency [10] | Potency [11] | Potency [20] | Potency [12] | Potency [13] | Potency [14] | Potency [15] | Potency [16] | Potency [17] | Potency [18] | max response [19] -1.36% and -5.57%
